Values joined by “and” are separate entries in the source; they are usually repeats but may differ in a detail not shown here. Equal values may be shown once. About 11,000 (3.1%) of roughly 360,000 compounds were called active. Inconclusive results (about 2%) are left out. No stated cut-off is given here; in the data, active means fluorescence intensity above about 16000; inconclusive means no clear call, values can overlap the other calls; inactive means below that. The list comes from a sample in which actives are over-represented; it also holds similar structures and randomly drawn compounds.
Experiment: counter-screen for toxin protease inhibitors: compound fluorescence, primary screen, artefact control for toxin protease inhibitor project, biochemical, multiplex microsphere, HTS (AID 624483)
Details: compound autofluorescence counterscreen, microsphere flow cytometry; stronger effect = higher value
For COCCNC(=O)C(c1ccc(C)cc1)N(C(=O)CCC(=O)Nc1ccccn1)c1cccc(C)c1 (stereo unspecified), the fluorescence intensity was 4510 (inactive).
In the case of O=C(COC(=O)c1ccc(F)c(S(=O)(=O)N2CCOCC2)c1)NCc1ccc2c(c1)OCO2, the fluorescence intensity is reported as 3750 (inactive).
With CC(C)NC(=O)C1(C)CCCCCN1C(=O)c1ccc(-c2ccccc2)cc1 (stereo unspecified) the fluorescence intensity was 3730 (inactive).
In the case of CCOC(=O)c1sc(NC(=O)c2sc(C)nc2C)nc1C, the fluorescence intensity is reported as 3060 (inactive).
For O=C(NCC(O)c1nc2ccccc2[nH]1)c1ccc(Br)cc1 (stereo unspecified), the fluorescence intensity was 5430 (inactive).
With CCOc1ccc(S(=O)(=O)N2CCCCCC2)c2ccccc12 the fluorescence intensity was 16700 (active).
For Cc1cccc2cc(CN(Cc3nnnn3Cc3ccccc3)C3CCCC3)c(=O)[nH]c12, the fluorescence intensity was 7870 (inactive).
In the case of COc1ccc(C(=O)NCc2ccccc2C)cc1S(=O)(=O)NC1CCCC1, the fluorescence intensity is reported as 3480 (inactive).
For COc1ccc(-c2nc3cnccn3c2NC2CCCCC2)cc1-c1cccc(Cl)c1, the fluorescence intensity was 6580 (inactive) and 3860 (inactive).
For CCOC(=O)N1C(=O)C[C@](Sc2ccc(C)cc2)(C(=O)OC)[C@H]1c1ccccc1, the fluorescence intensity was 5390 (inactive).
In the case of CNc1cc(-c2c(OC)cccc2OC)ncn1, the fluorescence intensity is reported as 3890 (inactive).
With O=C1Cc2ccccc2Sc2ccc(Cl)cc21 the fluorescence intensity was 6230 (inactive).
In the case of O=C(CSCc1ccccc1Cl)NNC(=O)c1ccccc1, the fluorescence intensity is reported as 18500 (active).
With OCCN1CCN(c2ncnc3c2ncn3[C@H]2CN(Cc3ccco3)C[C@@H](CO)O2)CC1 the fluorescence intensity was 2940 (inactive).
For COc1ccc(CC(N)c2csc(NC(=O)NC(c3ccccc3)c3ccccc3)n2)cc1 (stereo unspecified), the fluorescence intensity was 3610 (inactive).
With CC(C)(C)OC(=O)N[C@H](C(=O)OC(C)(C)C)c1ccc(Br)cc1 the fluorescence intensity was 3740 (inactive).
In the case of CCOC1=C2[C@@H](CN(S(=O)(=O)c3ccc(C)cc3)[C@H]2c2ccccc2F)[C@H]2C(=O)N(Cc3ccccc3)C(=O)[C@H]2C1, the fluorescence intensity is reported as 4840 (inactive).
With O=C(NCC1CCCO1)/C(=C/c1ccc(Cl)cc1)NC(=O)c1ccccc1 (stereo unspecified) the fluorescence intensity was 2550 (inactive).
For COc1ccc(N2CCN(C(=O)CCc3nc(-c4ccc(C)cc4)no3)CC2)cc1, the fluorescence intensity was 3440 (inactive).
In the case of Cc1nc(C(F)(F)F)ccc1C(=O)N1CCC1(C)C(=O)NS(=O)(=O)c1ccccc1Cl (stereo unspecified), the fluorescence intensity is reported as 2880 (inactive).
For Cn1c(=O)cc(OCCCC(=O)N2CCN(Cc3ccc4c(c3)OCO4)CC2)c2ccccc21, the fluorescence intensity was 9010 (inactive).
In the case of CC(C)(C)C(=O)NC(NC(=S)Nc1ccc(S(N)(=O)=O)cc1)C(Cl)(Cl)Cl (stereo unspecified), the fluorescence intensity is reported as 1960 (inactive).
In the case of CCn1ncc(C2=NOC(C(=O)N3CCN(c4ccccc4)CC3)C2)c1C (stereo unspecified), the fluorescence intensity is reported as 9650 (inactive).
With CC(C)CNC(=O)C1(C)CCCN1C(=O)CSc1ccccc1 (stereo unspecified) the fluorescence intensity was 3520 (inactive).
For Cc1ccc(-c2noc(CSc3nnc(-c4ccncc4)n3-c3ccc(F)cc3)n2)cc1, the fluorescence intensity was 21100 (active).
For Cc1cc2ncn(CCCCOc3ccccc3)c2cc1C, the fluorescence intensity was 17400 (active).
In the case of Cc1ccc(/C=N/NC(=O)c2sccc2OCc2ccc(F)cc2)cc1, the fluorescence intensity is reported as 3080 (inactive).
With CCCCOC(=O)Nc1nnc(CC(=O)NCc2ccccc2)s1 the fluorescence intensity was 3980 (inactive).
In the case of CCCCN(CCCC)CCNC(=O)CN1C(=O)COc2ccc(S(=O)(=O)N3CCOCC3)cc21, the fluorescence intensity is reported as 5470 (inactive).
With O=[N+]([O-])c1c(NCCO)cc(Sc2nc3ccccc3s2)c2nonc12 the fluorescence intensity was 16100 (active).
For O=C(COc1ccccc1Cl)N1N=C(c2cccs2)CC1c1ccco1 (stereo unspecified), the fluorescence intensity was 3750 (inactive).
In the case of COc1ccc(CNC(=O)c2ccc(-c3cccnc3)c3ccoc23)cc1OC, the fluorescence intensity is reported as 3080 (inactive).
For CN(Cc1ccc2nsnc2c1)Cc1nc(Cc2cccc(F)c2)no1, the fluorescence intensity was 4550 (inactive).
In the case of O=C(CC1Nc2ccccc2NC1=O)Nc1ccccc1 (stereo unspecified), the fluorescence intensity is reported as 3710 (inactive).
For CCOC(=O)c1c(CN(C)C)n(-c2ccccc2)c2cc(Br)c(O)cc12, the fluorescence intensity was 5060 (inactive).
For O=Cc1c(NCCCN2CCCC2=O)c2ccccc2[nH]c1=O, the fluorescence intensity was 3940 (inactive).
In the case of COc1cccc(CNc2nc3cc(-c4csc5ccccc45)sc3c(=O)n2C)c1, the fluorescence intensity is reported as 4090 (inactive).
In the case of COc1ccc(-c2nc3cc(C)ccn3c2NC2CCCCC2)cc1SC1CCCCC1, the fluorescence intensity is reported as 20700 (active) and 26600 (active).
With O=C(C1CC(=O)N(C2CCCCC2)C1)N1CCN(c2ccccc2)CC1 (stereo unspecified) the fluorescence intensity was 5000 (inactive).
With CCc1ccc([C@@H]2CC(=O)[C@@H]3CN(S(=O)(=O)c4ccc(C)cc4)[C@H](c4ccc(Cl)cc4)C[C@@H]3N2S(=O)(=O)c2ccc(C)cc2)cc1 the fluorescence intensity was 6290 (inactive).
For OC(c1ccccc1)(c1ccccc1)C1CCN(CCCOc2ccccc2)CC1, the fluorescence intensity was 6640 (inactive).
For CC(=O)N(CC(O)CO)c1c(I)c(C(=O)NCC(O)CO)c(I)c(C(=O)NCC(O)CO)c1I (stereo unspecified), the fluorescence intensity was 5720 (inactive).
For COc1cccc(-c2cnc(C(O)c3ccccc3OC)[nH]2)c1 (stereo unspecified), the fluorescence intensity was 4140 (inactive).
In the case of CC(=O)Oc1ccc(Cn2c(C)c(C(=O)NCc3ccc(C#N)cc3)sc2=O)cc1, the fluorescence intensity is reported as 5590 (inactive).
For OC[C@@H]1CN(Cc2ccncc2)C[C@H](n2cnc3c(N4CCN(c5ccccc5)CC4)ncnc32)O1, the fluorescence intensity was 3810 (inactive).
For COc1ccc2c(c1)C(C)=CC(C)(C)N2C(=O)Nc1ccccc1, the fluorescence intensity was 2880 (inactive).
In the case of COc1ccc(C(=O)NCCc2ccc(S(N)(=O)=O)cc2)cc1OC, the fluorescence intensity is reported as 17500 (active).
With COC(=O)c1ccc2c(=O)n(CCN3CCOCC3)c(SCC(=O)Nc3cccc(OC)c3)nc2c1 the fluorescence intensity was 5360 (inactive).
With Cn1c(=O)c2c(nc(CN3CCOCC3)n2Cc2ccccc2)n(C)c1=O the fluorescence intensity was 9090 (inactive).
In the case of Cc1cc(C)c(C)c(S(=O)(=O)Nc2cccnc2)c1C, the fluorescence intensity is reported as 6330 (inactive).
In the case of CCOC(=O)CSc1nnc(CNC(=O)c2cccs2)n1-c1ccccc1, the fluorescence intensity is reported as 24300 (active).
For CC(=O)NC(c1cccs1)c1cc(Br)c2cccnc2c1O (stereo unspecified), the fluorescence intensity was 3590 (inactive).
For Nc1c(NCCc2ccccc2)c2ccccc2oc1=O, the fluorescence intensity was 3190 (inactive).
For Cc1noc(C)c1COc1ccc2ccc(=O)oc2c1, the fluorescence intensity was 3400 (inactive).
For Cc1ccc(CNC(=O)c2ccccc2CCc2ccccc2)cc1, the fluorescence intensity was 13000 (inactive).
For COc1ccc(-n2c(SCC(=O)OC(C)C)nnc2-c2ccccn2)cc1, the fluorescence intensity was 23500 (active).
With CCCNC(=O)CN(Cc1ccccc1F)S(=O)(=O)c1ccc(C)cc1 the fluorescence intensity was 21400 (active).
In the case of CCOc1cccc(-c2nn3c(-c4ccccn4)nnc3s2)c1, the fluorescence intensity is reported as 16800 (active).
With CC(C)Oc1cc(F)ccc1-c1cc(C(=O)Nc2cccc(Cl)c2)[nH]n1 the fluorescence intensity was 3940 (inactive).
With COc1ccc2oc(=N)c(C(=O)Nc3ccc(Br)cc3)cc2c1 the fluorescence intensity was 2900 (inactive).
With O=C(CCc1ccc(S(=O)(=O)N2CCOCC2)cc1)Nc1ccc2ccccc2c1 the fluorescence intensity was 21400 (active).
For O=C(CC[C@H]1O[C@@H](n2ccc(=O)[nH]c2=O)[C@H](O)[C@@H]1O)N[C@H](Cc1ccccc1)C(=O)NCCCN1CCCC1=O, the fluorescence intensity was 4310 (inactive).
In the case of CC(C)Cn1cnc2c1c(=O)n(CC(=O)NN)c(=O)n2Cc1ccccc1, the fluorescence intensity is reported as 4610 (inactive).
With COc1ccc(C)cc1NC(=O)NCc1ccccn1 the fluorescence intensity was 2130 (inactive).
For O=C(NCc1ccco1)C1CCCN1S(=O)(=O)c1ccccc1C(F)(F)F (stereo unspecified), the fluorescence intensity was 4200 (inactive).
For Cc1ccc2nc(-c3ccc(NC(=O)c4cccnc4)cc3)oc2c1, the fluorescence intensity was 4480 (inactive).
For Cc1ccccc1CSc1nnc(-c2cccnc2)n1N, the fluorescence intensity was 2660 (inactive).
For Cn1ncc2c(Nc3cccc4ccccc34)ncnc21, the fluorescence intensity was 3210 (inactive).
With Cc1sc(NC(=S)NC(=O)c2cccs2)nc1-c1ccc(CC(C)C)cc1 the fluorescence intensity was 19900 (active).
In the case of COc1ccccc1-c1cc2nc(NCc3cccc(Cl)c3)ccn2n1, the fluorescence intensity is reported as 3660 (inactive).
In the case of Cc1ccc(Cc2c(-c3ccc(Cl)cc3)nc3c4ccccc4ccn23)cc1, the fluorescence intensity is reported as 4990 (inactive).
For Cc1ccccc1CSCC(=O)NC(=O)NC(C)(C)C, the fluorescence intensity was 11200 (inactive).
For CCCC1NC(=S)NC(C)=C1C(C)=O (stereo unspecified), the fluorescence intensity was 4600 (inactive).
With CCN(CC)CCCC(C)n1c2nc(=O)[nH]c(=O)c-2nc2cc(Cl)ccc21 (stereo unspecified) the fluorescence intensity was 3960 (inactive).
With NC(=O)Cn1c(=O)oc2ccccc21 the fluorescence intensity was 19700 (active).
In the case of Cc1ccc(F)cc1NC(=O)c1cccc(N(C)C)c1, the fluorescence intensity is reported as 23300 (active).
With O=C(c1ccc(F)cc1)N1CCCC(c2nc(-c3cccs3)no2)C1 (stereo unspecified) the fluorescence intensity was 4320 (inactive).
In the case of Cc1cccc(NS(=O)(=O)c2cccc(C(=O)NNC(=O)c3ccccc3O)c2)c1, the fluorescence intensity is reported as 3510 (inactive).
In the case of O=C(NNS(=O)(=O)c1ccc(Cl)cc1)C1CCN(Cc2ccccc2)CC1, the fluorescence intensity is reported as 9590 (inactive).
In the case of Cc1ccc(S(=O)(=O)NC(C)C(=O)Nc2ccccc2C(=O)N2CCCC2)cc1 (stereo unspecified), the fluorescence intensity is reported as 3260 (inactive).
With CCN(c1ccccc1)S(=O)(=O)c1ccc(C(=O)Nc2ccccc2OC)cc1 the fluorescence intensity was 3100 (inactive).
In the case of Cn1c(NCc2cccnc2)nc2cc(-c3ccc(F)cc3)sc2c1=O, the fluorescence intensity is reported as 2810 (inactive).
With COC(=O)c1ccc(NC(=O)CSc2nnc(C3CC3)n2C)cc1 the fluorescence intensity was 5470 (inactive).
In the case of CCOC(=O)CN(C(=O)CN1CCOCC1)c1ccc(Br)cc1, the fluorescence intensity is reported as 16500 (active).
In the case of CCCCN(C=O)c1c(CC)nc2c(OCc3ccccc3C(=O)OC)cccn12, the fluorescence intensity is reported as 4040 (inactive).
In the case of O=C(c1cc2ccccc2s1)N1CCN(c2ccccn2)CC1, the fluorescence intensity is reported as 5840 (inactive).
With COC(=O)c1ccc(S(=O)(=O)N(CCO)Cc2ccccc2)n1C the fluorescence intensity was 5690 (inactive).
For CC(C)C1C(=O)N(Cc2cn(CCC3OCCO3)nn2)CCS(=O)(=O)N1Cc1ccc(-c2ccccc2C(F)(F)F)cc1 (stereo unspecified), the fluorescence intensity was 5850 (inactive).
For Cc1cc(C)nc(NC(=O)Nc2ccccc2C(F)(F)F)n1, the fluorescence intensity was 21400 (active).
With COc1ccc(OC)c(NC(=O)C2(C)CCN2C(=O)Cc2ccccc2)c1 (stereo unspecified) the fluorescence intensity was 3710 (inactive).
In the case of CC1(C)CC(O)C(CCC(O)c2ccccc2)C(C)(C)N1 (stereo unspecified), the fluorescence intensity is reported as 2520 (inactive).
With Cc1ccc(NC(=O)C(=O)NCc2ccco2)c(C)c1 the fluorescence intensity was 4600 (inactive).
In the case of COc1cccc(CNc2nc(NCc3cccs3)nc3ccsc23)c1, the fluorescence intensity is reported as 3840 (inactive).
In the case of O=C1C(C=NCC2CCCO2)=C(O)c2ccccc21 (stereo unspecified), the fluorescence intensity is reported as 21000 (active).
With O=S(=O)(NCc1cccnc1)c1ccc(Br)s1 the fluorescence intensity was 23300 (active).
In the case of CCCCn1c(SCC(=O)NCCc2ccc(OC)c(OC)c2)nc2c1c(=O)n(C)c(=O)n2C, the fluorescence intensity is reported as 22600 (active).
